Here are results for 15 compounds from PubChem BioAssay (NCI).

Compounds without any hit were thinned out: in the full panel of roughly 79,000, 15% have a hit. A number with no mark means an inactive call. The source made the active and inactive calls. Rule as the data show it: active = growth inhibition above about 70%; inactive = the rest.

This experiment can be described thus: NCI Yeast Anticancer Drug Screen. Data for the sgs1 mgt1 strain (AID 161).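 Also: 0% = growth of cultures given vehicle only.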 Particulars: S. cerevisiae sgs1 mgt1 strain, at 50.0 µM (retest, dose inferred, filed as 5.0), stronger effect = higher value. The gist of the method:
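Growth of a repair-deficient yeast mutant was monitored after compound treatment and expressed as inhibition relative to vehicle-treated cultures.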
Turning to `CCCCCCCCCCS(=O)(=O)Nc1ccc(C(=O)NN)cc1`, the growth inhibition was 82% (active).

`ON(C(=Nc1ccc(Cl)cc1)c1ccccc1)c1ccccc1`: the growth inhibition is 99% (active).

Regarding `Cc1ccc(-c2c(N)[n+]([O-])c3ccccc3[n+]2[O-])cc1`, the growth inhibition was 100% (active).

On to `NC(=O)C12OC3CC(CC(C3)O1)O2`, for which the growth inhibition is 12%.

For `C=C(C)[P+](C)(c1ccccc1)c1ccccc1`, the growth inhibition is 22%.

As to `CCC(C)SC1SCC2C(=O)N(C)C3(CC3C)C(=O)OCC(NC(=O)c3nc4ccccc4cc3O)C(=O)NC(C)C(=O)N(C)C1C(=O)N(C)C1(CC1C)C(=O)OCC(NC(=O)c1nc3ccccc3cc1O)C(=O)NC(C)C(=O)N2C` (stereo not given), the growth inhibition was 93% (active).

In the case of `COc1ccc2ccc(=O)oc2c1CC=C(C)C`, the growth inhibition was 99% (active).

Take `O=c1ccn(C2OC(COC(c3ccccc3)(c3ccccc3)c3ccccc3)C(O)C2O)c(=O)[nH]1` (stereo not given): the growth inhibition was 99% (active).

Regarding `O=C1C(=O)C(Cc2ccccc2)(c2ccccc2)C(=O)N1c1ccccc1` (stereo not given), the growth inhibition was 70% (active).

As to `CCC(O)C(O)(c1ccccc1)c1nc2ccccc2s1` (stereo not given), the growth inhibition was 23%.

As to `c1ccc(-n2ncc3ccc4cccn4c32)cc1`, the growth inhibition is 40%.

With `O=C(c1ccc([N+](=O)[O-])cc1)C(Br)C(Br)c1ccnc2ccccc12` (stereo not given), the growth inhibition was 91% (active).

On to `[Cl][Sn]1([Cl])[CH2]CC[CH2][Sn]([Cl])([Cl])[CH2]CC[CH2][Sn]([Cl])([Cl])[CH2]CC[CH2][Sn]([Cl])([Cl])[CH2]CC[CH2]1`, for which the growth inhibition was 66%.

As for `Nc1ccc(O)c(=O)cc1`, the growth inhibition is 18%.

As for `CC(C)c1cc(C(=O)[O-])c(O)c(C(C)C)c1.CC(C)c1cc(C(=O)[O-])c(O)c(C(C)C)c1.CC(C)c1cc(C(=O)[O-])c(O)c(C(C)C)c1.CC(C)c1cc(C(=O)[O-])c(O)c(C(C)C)c1.CC(C)c1cc(C(=O)[O-])c(O)c(C(C)C)c1.CC(C)c1cc(C(=O)[O-])c(O)c(C(C)C)c1.[Cu+2].[Mn+2].[Mn+2]`, the growth inhibition was 70% (active).
